“And” between values parts separate entries of the source, which are not always exact repeats. Identical values can stand only once. Compounds without any hit were thinned out: in the full panel of roughly 83,000, 20% have a hit.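 For each line, cells grew in 96-well plates with the test compound present at a single concentration for 48 hours.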 Values without a mark were called inactive. The source made the active and inactive calls. The calls were made as follows: active = growth percent below 10; inactive = the rest.
Experiments:
Test in all cases: NCI-60 one-dose screen, 48 h (100 = growth as untreated, 0 = no growth, -100 = all killed)
Settings in all cases: 10 µM unless noted
NCI-H23 lung = system: NCI-H23 lung
NCI-H226 lung = system: NCI-H226 lung
NCI-H322M lung = system: NCI-H322M lung
HOP-62 NSCLC = system: HOP-62 NSCLC
NCI-H460 lung = system: NCI-H460 lung
HOP-92 NSCLC = system: HOP-92 NSCLC
NCI-H522 lung = system: NCI-H522 lung
A549/ATCC NSCLC = system: A549/ATCC NSCLC
786-0 renal = system: 786-0 renal
COLO 205 colon = system: COLO 205 colon
DU-145 prostate = system: DU-145 prostate
K-562 leukemia = system: K-562 leukemia
MALME-3M melanoma = system: MALME-3M melanoma
MDA-MB-231 breast = system: MDA-MB-231 breast
RXF 393 renal = system: RXF 393 renal
SF-268 CNS = system: SF-268 CNS
SF-295 CNS = system: SF-295 CNS
SF-539 CNS = system: SF-539 CNS
UACC-257 melanoma = system: UACC-257 melanoma
M14 melanoma = system: M14 melanoma

SMILES	growth (NCI-H23 lung)	growth (NCI-H226 lung)	growth (NCI-H322M lung)	growth (HOP-62 NSCLC)	growth (NCI-H460 lung)	growth (HOP-92 NSCLC)	growth (NCI-H522 lung)	growth (A549/ATCC NSCLC)	growth (786-0 renal)	growth (COLO 205 colon)	growth (DU-145 prostate)	growth (K-562 leukemia)	growth (MALME-3M melanoma)	growth (MDA-MB-231 breast)	growth (RXF 393 renal)	growth (SF-268 CNS)	growth (SF-295 CNS)	growth (SF-539 CNS)	growth (UACC-257 melanoma)	growth (M14 melanoma)
Nc1nn2c(-c3cc4cc(Br)ccc4oc3=O)ccnc2c1N=Nc1ccc(Br)cc1	-7.78% (active)	-25% (active)	23.7%	-11.9% (active)	15%	-5.4% (active)	24.6%	39.6%	13.8%	35.8%	36.8%	32.4%	52.1%	-43.8% (active)	-31.4% (active)	26.9%	-37% (active)	-71.4% (active)	87.8%	42.4%
Nc1cc2ccccc2c(=O)n1NC(=O)c1ccc(Br)cc1	81.8%	69%	74.4%	101%	98.6%	103%	96.7%	100%	107%	114%	109%	101%	89.7%	66.8%	112%	89.8%	103%	67.5%	104%	91.7%
COc1ccc(NC(=O)Cn2c(/C=C/c3ccc([N+](=O)[O-])cc3)nc3ccccc3c2=O)cc1	34.9%	21.2%	70.2%	33.2%	42.3%	-12% (active)	73%	75.9%	9.31% (active)	85.3%	88.8%	120%	72.4%	-18.4% (active)	-57.8% (active)	64.9%	56.3%	30.3%	86.3%	69.5%
CCOc1ccccc1[C@H]1C(C(=O)c2ccc(Cl)cc2)C2(N[C@@H]1c1ccccc1)C(=O)Nc1ccc(Cl)cc12 (stereo not given in full)	21.5%	20.3%	48.7%	42.6%	17.3%	2.97% (active)	34.1%	40.5%	35%	15.3%	45.2%	6.17% (active)	45.7%	28.8%	2.56% (active)	46.6%	11.1%	37.2%	69.5%	22.5%
CC(=O)Nc1cccc(-n2c(COc3ccc(I)cc3)nc3ccccc32)c1	83.5% and 106%	68.3% and 113%	102% and 107%	118% and 120%	103% and 112%	79.9% and 116%	70.1% and 111%	101% and 108%	101% and 109%	96.9% and 128%	99.4% and 101%	67.5% and 104%	86.9% and 106%	70.7% and 109%	80.7% and 107%	81% and 99.1%	79.1% and 101%	84.5% and 107%	112% and 106%	102% and 115%
CN(C)c1nc(NCCNS(=O)(=O)c2ccc(C(=O)/C=C/c3ccc(F)cc3)cc2)nc(N2CCOCC2)n1	50.9%	74%	84.4%	76.2%	78.5%	77.8%	28.7%	7.37% (active)	-55.7% (active)	35%	33.3%	0.84% (active)	84.8%	36.4%	76.6%	73%	79.2%	12.2%	70.1%	12.7%
COc1ccc(S(=O)(=O)Nc2ccc(-c3ccc4c(c3)NC(=O)/C4=C\c3ccc[nH]3)cc2)cc1OC	-25.1% (active)	-37.8% (active)	31.6%	0.497% (active)	-52.5% (active)	5.85% (active)	2.96% (active)	-25.8% (active)	-9.09% (active)	39.8%	10.4%	28.7%	-16.2% (active)	-46.1% (active)	-23% (active)	65%	56.1%	-46.5% (active)	-10.7% (active)	0.851% (active)
CSc1ccc(OCc2nc3ccccc3n2-c2cccc(NS(C)(=O)=O)c2)cc1	92.3% and 81.1%	100% and 88.1%	106% and 105%	114% and 75.1%	114% and 73.3%	80.1% and 93.1%	105% and 96.7%	104% and 87.1%	114% and 97.3%	120% and 91.4%	103% and 67.1%	94.4% and 106%	95.3% and 84.1%	118% and 57.3%	81.7% and 84.1%	92.4% and 101%	106% and 96.5%	93.2% and 89.5%	116% and 107%	119% and 81.6%
CCCCCCCCCCCCCCCCCC(=O)Nc1ccc(OC)cc1	105%	103%	102%	101%	109%	102%	88.2%	104%	102%	120%	112%	92%	97.7%	99.9%	115%	108%	106%	97.3%	102%	105%
COC(=O)c1cc(C(C)=O)n2c3ccccc3c3ccccc3c12	78.1%	61.3%	104%	57.9%	110%	28.1%	86.4%	96.9%	36.6%	108%	67%	85.9%	84.6%	33.2%	11.8%	59.5%	56%	28.5%	118%	72.1%
O=C1CCC(N2C(=O)c3cccc(NCCOCCOCCOCCC(=O)NCCCC(=O)NC(c4ccc5c(c4)OCO5)c4cc(Cl)c5cccnc5c4O)c3C2=O)C(=O)C1 (stereo not given)	45.1%	45%	39.5%	34.3%	26.6%	13.7%	6.82% (active)	88.3%	70.8%	24.5%	60%	22.8%	29.3%	25.3%	43.6%	24.4%	61.6%	10.3%	29.7%	54.8%
O=C(NC(=S)N1CCN(c2ncnc3c2cnn3-c2ccccc2)CC1)c1ccc(Br)cc1	64.4%	60.6%	75.4%	37.4%	69.2%	47.2%	60.9%	80.6%	72%	98.7%	87.3%	61.4%	53.4%	75.4%	69.1%	58.5%	48.3%	-17.5% (active)	88.7%	83.1%
CCc1ccccc1NC(=O)N/C(N)=N/c1nc2ccccc2s1	-2.24% (active)	22.5%	28.3%	-14.9% (active)	39.5%	-15.2% (active)	-53.5% (active)	9.65% (active)	-4.92% (active)	-84.1% (active)	-8.39% (active)	10.6%	5.84% (active)	-21.3% (active)	11.8%	29.6%	-9.81% (active)	-50.4% (active)	49.7%	9.76% (active)
CC1=C(C)C(=O)C(NCCN2CCOCC2)=C(Br)C1=O	-0.608% (active)	67.1%	91.5%	87.2%	98%	38.7%	-18.4% (active)	87.6%	100%	130%	-76.9% (active)	0.994% (active)	-69% (active)	-6.27% (active)	122%	63.7%	103%	32.1%	-13.3% (active)	37.3%
Cc1cc(C(NC(=O)CCCCCNc2cccc3c2C(=O)N(C2CCC(=O)CC2=O)C3=O)c2cccc(N(C)C)c2)c(O)c2ncccc12 (stereo not given)	24%	-1.45% (active)	13.7%	-22.6% (active)	5.72% (active)	-10.4% (active)	13%	11.7%	2.23% (active)	7.54% (active)	27.5%	9.86% (active)	-11.8% (active)	-22.2% (active)	32.1%	20.5%	2.01% (active)	1.5% (active)	1.91% (active)	-26.5% (active)
FC(F)(F)c1cc2c(Cl)ncnc2n1CCC1CCOCC1	-14.4% (active)	39%	-72.6% (active)	6.11% (active)	-68.8% (active)	71.5%	-80% (active)	97.6%	87.7%	71.5%	-99.6% (active)	-26.3% (active)	79.2%	0.4% (active)	57.8%	-71.1% (active)	70.8%	70.8%	37.6%	-83.5% (active)
